Drawing on the supplement of paper PMC9950053, this text covers 1-h baseline activity for 40 compounds.

Each structure is given as a SMILES string. Structures can show the parent of a compound that is named as a salt.

The test system of the assay is Danio rerio larvae (5 dpf). Nature of the assay: 1-h baseline activity (% time moving, periods 1-6) minus DMSO control (percentage points); higher = more locomotor activity than DMSO larvae. The note with it: 10 µM; exposure time: 3 h pre-incubation + 3 h imaging. Here is the method: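 Wild-type 5 dpf zebrafish larvae (n=48 per drug, 96-well plates, 28.5 °C) were exposed to Tocris FDA-approved library compounds at 10 µM (0.1% DMSO) for 3 h before and 3 h during imaging. Images were taken every 6 s during visual (moving coloured lines) and acoustic stimuli, and larvae were tracked with the DeepLabCut-based Z-LaP Tracker. Each behavioural measure is the treated-group mean minus the DMSO vehicle control mean (n=844), in percentage points. This mapping covers compounds with 4-character plate codes.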
Turning to `CC(C)CN(C[C@@H](O)[C@H](Cc1ccccc1)NC(=O)O[C@H]1CO[C@H]2OCC[C@H]21)S(=O)(=O)c1ccc(N)cc1` [Darunavir], the 1-h baseline activity was 10.3. The result for `Clc1ccccc1C(c1ccccc1)(c1ccccc1)n1ccnc1` [Clotrimazole] reads -22.9; that for `CC(C)(C(=O)c1cccnc1)c1cccnc1` [Metyrapone], -9.17; that for `O=C1CCc2cc(OCCCCc3nnnn3C3CCCCC3)ccc2N1` [Cilostazol], 10. The result for `O=C(c1ccc(OCCN2CCCCC2)cc1)c1c(-c2ccc(O)cc2)sc2cc(O)ccc12` [Raloxifene hydrochloride] reads -7.31.

For the compound `CC(=O)O[C@]1(C(C)=O)CC[C@H]2[C@@H]3C=C(C)C4=CC(=O)CC[C@]4(C)[C@H]3CC[C@@]21C` [Megestrol Acetate], the 1-h baseline activity was -13.7. For `CC(c1cc2ccccc2s1)N(O)C(N)=O` (stereo not given) [Zileuton], the 1-h baseline activity is -1.65.

In the case of `Nc1ccn([C@@H]2O[C@H](CO)[C@@H](O)C2(F)F)c(=O)n1` [Gemcitabine hydrochloride], the 1-h baseline activity was -7.23.

On to `CC(C)[C@H]1CC[C@H](C(=O)N[C@H](Cc2ccccc2)C(=O)O)CC1` [Nateglinide], for which the 1-h baseline activity is 3.52.

As to `Nc1nc(Cl)nc2c1ncn2[C@@H]1O[C@H](CO)[C@@H](O)[C@@H]1F` [Clofarabine], the 1-h baseline activity is -5.31. Next, `CCOC(=O)[C@H](CCc1ccccc1)N[C@H]1CCc2ccccc2N(CC(=O)O)C1=O` [Benazepril hydrochloride]: 0.149; `CC(C)n1c(/C=C/C(O)CC(O)CC(=O)O)c(-c2ccc(F)cc2)c2ccccc21` (stereo not given) [Fluvastatin sodium]: -0.765.

As to `CC[C@H](C)C(=O)O[C@H]1C[C@@H](C)C=C2C=C[C@H](C)[C@H](CC[C@@H]3C[C@@H](O)CC(=O)O3)[C@H]21` [Lovastatin], the 1-h baseline activity was -3.77.

In the case of `CCCc1nc2c(C)cc(-c3nc4ccccc4n3C)cc2n1Cc1ccc(-c2ccccc2C(=O)O)cc1` [Telmisartan], the 1-h baseline activity is -7.8. The result for `CCOC(=O)N1CCC(=C2c3ccc(Cl)cc3CCc3cccnc32)CC1` [Loratidine] reads -19.4.

As to `O=C(O)c1cc(/N=N/c2ccc(S(=O)(=O)Nc3ccccn3)cc2)ccc1O` [Sulfasalazine], the 1-h baseline activity turned out to be 12.5. Next, `CC(C)(C#N)c1cc(Cn2cncn2)cc(C(C)(C)C#N)c1` [Anastrozole]: 1.59; `CC#C[C@]1(O)CC[C@H]2[C@@H]3CCC4=CC(=O)CCC4=C3[C@@H](c3ccc(N(C)C)cc3)C[C@@]21C` [Mifepristone]: -3.83. Next, `Cc1c(-c2ccc(O)cc2)n(Cc2ccc(OCCN3CCCCCC3)cc2)c2ccc(O)cc12` [Bazedoxifene acetate]: -14.5; `CCOC(=O)C1=C(COCCN)NC(C)=C(C(=O)OC)C1c1ccccc1Cl` (stereo not given) [Amlodipine besylate]: 0.364; `OCCN(CCO)c1nc(N2CCCCC2)c2nc(N(CCO)CCO)nc(N3CCCCC3)c2n1` [Dipyridamole]: -3.7. The result for `NC(=O)N1c2ccccc2C=Cc2ccccc21` [Carbamazepine] reads -4.18; that for `CN1CCN2c3ncccc3Cc3ccccc3C2C1` (stereo not given) [Mirtazapine], 11.7; that for `C/C(O)=C(\C#N)C(=O)Nc1ccc(C(F)(F)F)cc1` [Teriflunomide], -8.94. In the case of `CN(C)CCC[C@@]1(c2ccc(F)cc2)OCc2cc(C#N)ccc21` [Escitalopram oxalate], the 1-h baseline activity is -24.4.

Regarding `CC(=O)S[C@@H]1CC2=CC(=O)CC[C@]2(C)[C@H]2CC[C@@]3(C)[C@@H](CC[C@@]34CCC(=O)O4)[C@H]12` [Spironolactone], the 1-h baseline activity was -0.875. The result for `CC(C)C(=O)Nc1ccc([N+](=O)[O-])c(C(F)(F)F)c1` [Flutamide] reads -9.78; that for `N[C@@H]1[C@H]2CN(c3nc4c(cc3F)c(=O)c(C(=O)O)cn4-c3ccc(F)cc3F)C[C@@H]12` [Trovafloxacin mesylate], 4.29; that for `CCCCc1nc(Cl)c(CO)n1Cc1ccc(-c2ccccc2-c2nnn[nH]2)cc1` [Losartan potassium], 10.3. Next, `CN(C)CCc1c[nH]c2ccc(Cn3cncn3)cc12` [Rizatriptan benzoate]: -3.79; `N#Cc1ccc(C(c2ccc(C#N)cc2)n2cncn2)cc1` [Letrozole]: -4.77. Next, `OCCOCCN1CCN(C2=Nc3ccccc3Sc3ccccc32)CC1` [Quetiapine hemifumarate]: 9.62. Turning to `CC(C)c1nc(N(C)S(C)(=O)=O)nc(-c2ccc(F)cc2)c1/C=C/[C@@H](O)C[C@@H](O)CC(=O)O` [Rosuvastatin calcium], the 1-h baseline activity came out at 2.58. As for `C=CC(=O)N1CCC[C@@H](n2nc(-c3ccc(Oc4ccccc4)cc3)c3c(N)ncnc32)C1` [Ibrutinib], the 1-h baseline activity was -7.48. The result for `CC1CNc2c(cccc2S(=O)(=O)N[C@@H](CCCNC(=N)N)C(=O)N2CC[C@@H](C)C[C@@H]2C(=O)O)C1` (stereo not given in full) [Argatroban] reads 3.52. For the compound `COc1cc2nc(N3CCN(C(=O)c4ccco4)CC3)nc(N)c2cc1OC` [Prazosin hydrochloride], the 1-h baseline activity is -4.14. The result for `COc1cccc2c1C(=O)c1c(O)c3c(c(O)c1C2=O)C[C@@](O)(C(=O)CO)C[C@@H]3O[C@H]1C[C@H](N)[C@H](O)[C@H](C)O1` [Doxorubicin hydrochloride] reads -7.23; that for `CCc1c2c(nc3ccc(OC(=O)N4CCC(N5CCCCC5)CC4)cc13)-c1cc3c(c(=O)n1C2)COC(=O)[C@]3(O)CC`, -6.2; that for `COC(c1ccccc1)(c1ccccc1)[C@H](Oc1nc(C)cc(C)n1)C(=O)O` [Ambrisentan], 0.292. Take `COc1ccc([C@@H]2Sc3ccccc3N(CCN(C)C)C(=O)[C@@H]2OC(C)=O)cc1` [Diltiazem hydrochloride]: the 1-h baseline activity is -4.8.
